The nature of experiment [1]: small molecules captured by biotinylated probe aFSTL3 – biochemical, small-molecule microarray, fluorescence 635/667, stem cell growth factor project, primary screen (AID 1064).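 Note: measures binding of the biotinylated anti-FSTL3 antibody to printed compounds.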 The following applies: higher = more signal.
Experiment [2] is described as follows: binders from COS7 lysate, DM2A8 probe, primary screen, torsin A project, cell lysate, small-molecule microarray, fluorescence 635/667 (AID 1065). To be noted: higher = more signal, COS7 lysate expressing mutant human TOR1A.
Experiment [3] is described as follows: small molecules captured by biotinylated probe aFGF2 – biochemical, small-molecule microarray, fluorescence 635/667, stem cell growth factor project, primary screen (AID 1067).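 Note: measures binding of biotinylated aFGF2 protein to printed compounds on slides; z-score merges feature fluorescence and signal-to-noise across triplicate slides.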 To be noted: higher = more signal.
Experiment [4] in a line: small molecules captured by biotinylated probe aFGF10 – biochemical, small-molecule microarray, fluorescence 635/667, stem cell growth factor project, primary screen (AID 1071).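 Note: score merges 667 nm spot intensity and signal to noise from triplicate slides.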 To be noted: higher = more signal.
Experiment [5] concerns the target Neurogenic locus notch homolog protein 2 (Homo sapiens) (UniProt Q04721). The experiment in a line: small molecules binding Notch2 protein – biochemical, small-molecule microarray, 635 nm fluorescence, stem cell growth factors, primary screen (AID 1073). The following applies: higher = more signal.
For experiment [6], the target named is Pro-neuregulin-1, membrane-bound isoform (Homo sapiens) (UniProt Q02297). The experiment is described as follows: small molecules binding neuregulin-1 protein – biochemical, small-molecule microarray, fluorescence 635/667, psychiatric disease protein project, primary screen (AID 1075).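 Note: score combines 667 nm spot fluorescence with signal to noise.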 To be noted: NRG1 binding, 635 nm fluorescence, higher = more signal.
Experiment [7] deals with Neuregulin-1 EGF-like domain. The experiment in a line: small molecules binding NRG1 EGF domain – biochemical, small-molecule microarray, 635 nm fluorescence, primary screen (AID 1081).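 Note: binding of the protein to compounds printed on small-molecule microarray slides.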 The following applies: higher = more signal.
Experiment [8] in a line: FRG1 expression reporter modulators in myotubes – cell-based, C2C12 myotubes, firefly/Renilla luciferase, luminescence, FRG1 inhibition for FSHD, primary screen (AID 1084). To be noted: FRG1 promoter luciferase, higher = more signal, called active from +8 up or from −8 down.
Experiment [9] is described as follows: small molecules captured by biotinylated probe aFST – biochemical, small-molecule microarray, fluorescence 635/667, stem cell growth factor project, primary screen (AID 1086).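 Note: score merges 667 nm fluorescence with signal-to-noise of each printed compound spot.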 To be noted: higher = more signal.
Experiment [10] in a line: binders of probe aHhip on microarray, primary screen, stem cell growth factor project, biochemical, small-molecule microarray, fluorescence 635/667 (AID 1087).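 Note: score merges spot fluorescence at 667nm with spot signal to noise ratio.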 To be noted: higher = more signal.
The test system of experiment [11] is PRMT1 (protein arginine N-methyltransferase 1). The experiment in a line: small molecules binding arginine methyltransferase PRMT1 – biochemical, small-molecule microarray, 635 nm fluorescence, primary screen (AID 1088).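 Note: binding of Prmt1 protein to compounds spotted on small-molecule microarray slides.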 To be noted: higher = more signal.
Experiment [12] is described as follows: growth effects on S. cerevisiae YJM789 – YJM789 clinical isolate, OD600, 24 h, basal, primary screen (AID 1089).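 Note: growth of clinical yeast isolate S. cerevisiae YJM 789 seeded 1000 cells per well; test concentration not given here.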 To be noted: higher = more signal, called active from +8 up or from −8 down.
A short description of experiment [13]: S. pombe growth modifiers, basal conditions – strain 972, OD600, 24 h, no modulator, primary screen (AID 1090).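 Note: basal condition with compound alone and no growth modifier present; test concentration not given here.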 The following applies: S. pombe 972 growth, higher = more signal, called active from +8 up or from −8 down.
Experiment [14] can be described thus: budding yeast growth modifiers under rapamycin – strain BY4716, OD600, 96 h, primary screen (AID 1091). Note: test concentration not given here. The following applies: S. cerevisiae BY4716 + rapamycin, higher = more signal, called active from +8 up or from −8 down.
Experiment [15] addresses Torsin-1A-interacting protein 2 (Homo sapiens) (UniProt Q8NFQ8). The experiment in a line: small molecules binding lysate-expressed LULL1 – cell lysate, human LULL1 lysate, 635/667 nm fluorescence, primary screen (AID 1092).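 Note: score merges per-feature 667 nm fluorescence with signal-to-noise.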 To be noted: small-molecule microarray, hLULL1 lysate binding, 635 nm fluorescence; higher = more signal.
A short description of experiment [16]: optical density change of DRC41 E. coli – strain DRC41, OD650, 24 h, E. coli filamentation project, primary screen (AID 1093).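 Note: MC1000 strain lacking acrAB efflux and sulA so SOS filamentation is blocked; test concentration not given here.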 The following applies: E. coli DRC41 growth, higher = more signal, called active from +8 up or from −8 down.
Experiment [17] is described as follows: probe aLefty2 binding to arrayed compounds – biochemical, biotinylated probe, 635/667 nm fluorescence, primary screen (AID 1094).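 Note: score merges spot fluorescence near 667 nm with spot signal-to-noise ratio.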 The following applies: small-molecule microarray, higher = more signal.
For experiment [18], the system named is Noggin (protein binding on small-molecule microarray). The experiment in a line: small molecules binding Noggin protein – biochemical, 635/667 nm fluorescence, primary screen (AID 1095).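 Note: score merges 667 nm feature fluorescence with signal to noise over triplicate slides.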 The following applies: 635 nm fluorescence, higher = more signal.
Experiment [19] addresses Neurogenic locus notch homolog protein 3 (Homo sapiens) (UniProt Q9UM47). The experiment in a line: small molecules binding NOTCH3 protein – biochemical, 635/667 nm fluorescence, primary screen (AID 1096). To be noted: small-molecule microarray, 635 nm fluorescence, higher = more signal.
Experiment [20] is described as follows: probe aEGFR binding to arrayed compounds – biochemical, biotinylated probe, 635/667 nm fluorescence, primary screen (AID 1097).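 Note: probe is a biotinylated anti-EGFR antibody binding compounds printed on slides; score combines fluorescence near 667 nm and signal to noise of each spot.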 The following applies: small-molecule microarray, higher = more signal.

The source made the active and inactive calls.

Sequence of Torsin-1A-interacting protein 2 (Homo sapiens) (Q8NFQ8 whole entry, looked up): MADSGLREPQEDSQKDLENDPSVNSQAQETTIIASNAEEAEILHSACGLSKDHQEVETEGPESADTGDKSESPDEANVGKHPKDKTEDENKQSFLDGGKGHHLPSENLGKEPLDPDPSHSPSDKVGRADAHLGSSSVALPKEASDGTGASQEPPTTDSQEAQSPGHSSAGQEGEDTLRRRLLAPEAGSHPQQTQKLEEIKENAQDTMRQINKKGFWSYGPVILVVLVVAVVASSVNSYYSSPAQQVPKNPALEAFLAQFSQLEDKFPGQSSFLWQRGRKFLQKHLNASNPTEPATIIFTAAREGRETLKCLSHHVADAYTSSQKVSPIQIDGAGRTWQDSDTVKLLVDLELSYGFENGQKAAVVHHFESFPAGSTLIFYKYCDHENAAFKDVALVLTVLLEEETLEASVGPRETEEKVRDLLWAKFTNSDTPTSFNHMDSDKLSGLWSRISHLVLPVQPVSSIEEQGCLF
Sequence of Neurogenic locus notch homolog protein 3 (Homo sapiens) (Q9UM47 whole entry, looked up): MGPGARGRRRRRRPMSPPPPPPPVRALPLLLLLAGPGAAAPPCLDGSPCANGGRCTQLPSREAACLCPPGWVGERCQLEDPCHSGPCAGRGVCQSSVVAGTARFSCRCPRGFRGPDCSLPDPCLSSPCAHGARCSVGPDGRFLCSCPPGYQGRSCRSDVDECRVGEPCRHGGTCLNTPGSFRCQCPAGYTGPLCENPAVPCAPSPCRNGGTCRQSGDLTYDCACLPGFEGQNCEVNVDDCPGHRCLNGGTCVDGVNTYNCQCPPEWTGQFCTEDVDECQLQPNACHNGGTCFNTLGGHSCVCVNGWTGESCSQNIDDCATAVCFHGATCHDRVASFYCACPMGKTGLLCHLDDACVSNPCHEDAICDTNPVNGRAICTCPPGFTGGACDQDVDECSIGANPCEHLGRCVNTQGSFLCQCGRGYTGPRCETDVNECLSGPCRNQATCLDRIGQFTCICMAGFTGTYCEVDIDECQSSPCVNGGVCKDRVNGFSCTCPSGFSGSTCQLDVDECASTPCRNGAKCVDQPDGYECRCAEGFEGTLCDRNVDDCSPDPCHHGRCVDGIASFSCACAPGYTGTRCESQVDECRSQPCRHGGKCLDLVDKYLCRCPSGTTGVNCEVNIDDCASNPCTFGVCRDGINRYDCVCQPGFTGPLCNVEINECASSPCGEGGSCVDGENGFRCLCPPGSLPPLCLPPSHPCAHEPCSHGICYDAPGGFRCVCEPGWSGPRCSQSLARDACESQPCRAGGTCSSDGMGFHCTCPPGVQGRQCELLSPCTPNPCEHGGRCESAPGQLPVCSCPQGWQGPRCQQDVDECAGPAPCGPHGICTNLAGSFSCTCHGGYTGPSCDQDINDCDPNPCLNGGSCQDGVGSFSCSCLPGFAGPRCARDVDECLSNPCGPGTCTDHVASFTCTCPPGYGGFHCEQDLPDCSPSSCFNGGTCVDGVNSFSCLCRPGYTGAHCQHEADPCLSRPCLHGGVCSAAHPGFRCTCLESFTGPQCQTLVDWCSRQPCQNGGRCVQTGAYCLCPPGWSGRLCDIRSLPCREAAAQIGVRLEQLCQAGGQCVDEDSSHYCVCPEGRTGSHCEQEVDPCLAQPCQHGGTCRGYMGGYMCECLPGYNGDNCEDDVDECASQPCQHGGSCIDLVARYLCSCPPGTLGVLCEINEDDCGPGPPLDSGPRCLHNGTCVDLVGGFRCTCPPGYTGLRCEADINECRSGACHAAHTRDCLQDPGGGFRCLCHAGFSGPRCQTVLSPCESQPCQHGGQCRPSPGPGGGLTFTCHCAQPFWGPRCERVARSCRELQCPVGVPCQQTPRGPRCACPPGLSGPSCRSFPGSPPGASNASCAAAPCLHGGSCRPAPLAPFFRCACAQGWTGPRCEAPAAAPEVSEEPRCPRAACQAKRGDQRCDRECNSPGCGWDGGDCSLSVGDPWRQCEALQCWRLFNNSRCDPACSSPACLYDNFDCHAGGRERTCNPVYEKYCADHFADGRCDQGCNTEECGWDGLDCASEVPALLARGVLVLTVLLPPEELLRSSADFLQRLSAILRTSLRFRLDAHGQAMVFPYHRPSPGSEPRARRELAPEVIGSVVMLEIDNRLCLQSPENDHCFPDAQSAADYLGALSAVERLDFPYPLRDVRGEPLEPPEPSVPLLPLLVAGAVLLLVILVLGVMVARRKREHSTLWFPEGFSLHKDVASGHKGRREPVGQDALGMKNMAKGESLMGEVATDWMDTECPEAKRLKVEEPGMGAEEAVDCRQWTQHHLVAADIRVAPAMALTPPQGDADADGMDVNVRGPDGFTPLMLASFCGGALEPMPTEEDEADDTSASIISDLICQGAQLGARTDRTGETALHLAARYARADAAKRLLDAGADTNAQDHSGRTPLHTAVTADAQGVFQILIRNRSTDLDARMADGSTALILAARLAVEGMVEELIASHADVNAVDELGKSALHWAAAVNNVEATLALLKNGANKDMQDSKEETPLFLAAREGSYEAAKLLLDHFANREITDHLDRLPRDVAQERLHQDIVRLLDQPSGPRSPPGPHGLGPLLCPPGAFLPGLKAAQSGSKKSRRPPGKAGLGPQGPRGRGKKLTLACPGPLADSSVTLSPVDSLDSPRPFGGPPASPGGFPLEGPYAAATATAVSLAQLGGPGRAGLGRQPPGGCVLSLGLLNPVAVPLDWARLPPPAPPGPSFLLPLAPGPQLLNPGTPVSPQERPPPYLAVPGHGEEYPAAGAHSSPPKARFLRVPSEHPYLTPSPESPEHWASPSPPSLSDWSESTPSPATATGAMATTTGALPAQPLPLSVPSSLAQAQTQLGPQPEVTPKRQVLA
Sequence of Pro-neuregulin-1, membrane-bound isoform (Homo sapiens) (Q02297 whole entry, looked up, the tested form may be a part, canonical isoform): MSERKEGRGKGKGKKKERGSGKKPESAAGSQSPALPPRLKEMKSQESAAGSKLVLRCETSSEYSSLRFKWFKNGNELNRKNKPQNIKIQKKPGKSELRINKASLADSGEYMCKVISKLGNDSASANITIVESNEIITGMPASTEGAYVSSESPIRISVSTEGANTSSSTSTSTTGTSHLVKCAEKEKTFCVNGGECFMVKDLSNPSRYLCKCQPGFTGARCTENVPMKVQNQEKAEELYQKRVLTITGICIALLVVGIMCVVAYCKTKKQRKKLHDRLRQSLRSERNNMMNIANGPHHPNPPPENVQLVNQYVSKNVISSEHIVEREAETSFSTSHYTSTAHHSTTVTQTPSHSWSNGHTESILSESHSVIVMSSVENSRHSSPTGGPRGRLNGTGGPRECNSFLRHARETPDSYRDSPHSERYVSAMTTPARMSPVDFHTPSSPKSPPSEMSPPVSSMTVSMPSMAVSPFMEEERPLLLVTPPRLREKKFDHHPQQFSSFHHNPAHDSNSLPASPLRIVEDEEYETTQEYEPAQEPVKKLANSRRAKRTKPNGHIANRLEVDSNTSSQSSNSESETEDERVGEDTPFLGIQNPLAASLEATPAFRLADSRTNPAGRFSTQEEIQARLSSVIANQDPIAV

On to `C[C@@H](c1ccccc1)N1C(=O)[C@H]2[C@H]3[C@H](O)[C@H](O)CC(=NOCc4ccccc4)[C@@H]3CC[C@H]2C1=O`, for which the composite z-score was 1.67 in experiment [1]; -0.0647 in experiment [2]; -0.0203 in experiment [3]; 0.0018 in [4]; -0.578 in [5]; -0.258 in experiment [6]. The composite z-score in [7] was -0.521; in experiment [9], 0.401; in experiment [10] it was -0.0672; in [11] it was -0.246; in experiment [15], 0.379; in [17], 0.408. Besides, the values for the composite z-score in experiment [18], in experiment [19] and in [20] were -0.29, -0.551 and -0.203, respectively. Moreover, the z-score was 0.717 (inactive) in [8]; 0.855 (inactive) in experiment [12]; -0.293 (inactive) in experiment [13]; 0.512 (inactive) in experiment [14]; -0.125 (inactive) in experiment [16].

For `COc1ccc(O[C@H]2C=C[C@@H](c3ccccc3)O[C@@H]2CON=C(C)CCN2CCCc3nc(C)c(C)cc32)cc1`, the composite z-score in experiment [1] was -0.353; in experiment [2] it was 0.0823; in [3] it was -0.0812; in experiment [4] it was 0.076; in experiment [5], 0.476; in [6], 0.626. Moreover, the composite z-score is 0.954 in [7]; 0.698 in experiment [9]; -0.0328 in [10]; 1.42 in experiment [11]; 1.56 in [15]; -0.0511 in experiment [17]. Also, the composite z-score in experiment [18] was 0.485; in [19] it was 1.02; in [20], -0.0531. The z-score in experiment [8] is -0.303 (inactive); in experiment [12], -0.571 (inactive); in experiment [13], -0.739 (inactive); in experiment [14] it was -0.706 (inactive); in experiment [16], 0.766 (inactive).

Consider `COc1ccc(COC(=O)NN=C2C[C@@H](O)[C@@H](O)[C@@H]3[C@@H]4C(=O)N(c5cccc(Oc6ccccc6)c5)C(=O)[C@@H]4CC[C@H]23)cc1`, for which the composite z-score was 0.937 in experiment [1]; -0.379 in experiment [2]; -0.138 in [3]; 0.0478 in experiment [4]; -0.311 in [5]; 0.783 in [6]. For the same compound, the composite z-score in experiment [7] is -0.317; in [9], 0.85; in experiment [10], -0.0994; in [11] it was -0.412; in experiment [15], 0.717; in [17], 0.297. Also, the composite z-score in experiment [18] was -0.476; in experiment [19], 0.148; in experiment [20], -0.109. The z-score was 0.632 (inactive) in [8]; 0.135 (inactive) in [12]; -0.655 (inactive) in experiment [13]; -0.693 (inactive) in experiment [14]; 1.02 (inactive) in experiment [16].

Take `COC(=O)C(C(=O)OC)C1CCCC(=O)C1` (stereo not given): the composite z-score was -0.414 in [1]; 1.45 in [2]; -0.0611 in [3]; 0.353 in experiment [4]; 0.329 in [5]; -0.146 in experiment [6]. Besides, the composite z-score in [7] is -0.127; in experiment [9] it was 0.406; in [10], -0.264; in experiment [11], -0.734; in [15], 0.291; in experiment [17], -0.0362. The values for the composite z-score in experiment [18], in experiment [19] and in experiment [20] were 0.365, 0.655 and -0.0952, respectively. Besides, the z-score was 0.335 (inactive) in experiment [8]; 0.069 (inactive) in [12]; 0.389 (inactive) in experiment [13]; 0.751 (inactive) in [14]; -0.195 (inactive) in [16].

Turning to `OC[C@H]1O[C@H](C#Cc2ccccc2)C=C[C@@H]1O`, the composite z-score is -0.406 in [1]; -0.437 in [2]; -0.0732 in [3]; 0.325 in [4]; 0.322 in experiment [5]; 0.0659 in experiment [6]. In addition, the composite z-score in [7] is 0.0463; in experiment [9], 0.101; in experiment [10], 0.107; in experiment [11] it was 0.232; in experiment [15] it was 0.233; in [17] it was -0.113. Also, the composite z-score in [18] was 0.498; in experiment [19] it was 0.609; in [20], -0.124. Besides, the z-score in [8] was -0.999 (inactive); in experiment [12], 0.643 (inactive); in experiment [13], -1.33 (inactive); in [14], -0.98 (inactive); in [16], 0.897 (inactive).

These data come from PubChem BioAssay.
